Shown are actives, neighbours in structure and some others; about 8.8% of the full set was active somewhere.
HT1080NT lethal – kills 2HG-producing HT-1080-NT fibrosarcoma cells | HT-1080-NT fibrosarcoma viability, CellTiter-Glo ATP luminescence, 48 h | Potency, µM (highest dose often 46.1 µM), for inactives: at the top dose activity, negative = less viability, hits mostly cytotoxic | AID 686970 | 360,000 tested, 1.6% active;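 also: NT is the 2HG producing partner of a matched IDH1 knockdown line; potency is read from the fitted curve at half-maximal effect; 0% = DMSO-treated cells and -100% = media-only wells without cells; nearly all actives have a fitted effect of over 55% in size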
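HT-1080-NT fibrosarcoma cells (2HG-overproducing), 750 cells/well in RPMI with 5% FBS, dosed after 2 h and incubated 48 h at 37C. CellTiter-Glo luminescence normalized to DMSO and no-cell wells; concentration-response curves fitted and classed.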
KB-V1 cytotox – kills drug-selected multidrug resistant KB-V1 cells. KB-V1 MDR cells viability, CellTiter-Glo, 72 h. Potency, µM (doses to about 46.1 µM), usual class: cytotoxic. 400,000 tested, 3.4% active. AID 1347076; also: potency is read from the fitted curve at half-maximal effect; nearly all actives have a fitted effect of over 60% in size
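Compound-treated KB-V1 multidrug-resistant cells, 72 h, 37 degrees C; viability by CellTiter-Glo. Fitted qHTS curves give the values.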
KB-3-1 cytotox – KB-3-1 parental cell cytotoxicity | AID 1347075 | 400,000 tested, 1.4% active | Potency, µM (doses to about 46.1 µM), hits mostly cytotoxic | KB-3-1 viability, CellTiter-Glo ATP luminescence, 72 h; also: potency is read from the fitted curve at half-maximal effect; nearly all actives have a fitted effect of over 60% in size
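Cytotoxicity measured as CellTiter-Glo luminescence after 72 h at 37 C. Compound titrations were pinned onto drug-naive KB-3-1 parental adenocarcinoma cells grown in DMEM with 10% FBS, and normalized data fitted to concentration-response curves.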
HT1080 IDH1KD tx – kills HT-1080 cells with IDH1 knockdown | HT-1080 IDH1 knockdown viability, ATP luminescence, 48 h | 360,000 tested, 2% active | Potency, µM (titrated, usually from 46.1 µM), without a hit: top-dose activity, negative = toxicity, usual class: cytotoxic;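 also: potency is read from the fitted curve at half-maximal effect; 0% = DMSO wells and -100% = cell-free medium wells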
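IDH1KD HT-1080 cells, 750/well, RPMI + 5% FBS; compound pinned after 2 h settling; 48 h, 37 °C; CellTiter-Glo luminescence; % activity normalised to DMSO and no-cell wells; curves fitted, classed by r2 and efficacy.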
IL-1B inflam inh – inhibitors of inflammasome signaling (IL-1 beta secretion). THP-1 LPS/ATP IL-1B secretion, AlphaLISA, 16 h; active compounds read low. activity change, % at 57.5 µM. 360,000 tested, 4.7% active; in the data active = activity change below about -50%; inconclusive = mostly about -30% to -49%
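THP-1 cells pretreated 1 hr with compounds (up to 57.5 uM final), then stimulated with LPS (250 ng/mL final) plus ATP (1.25 mM final); secreted IL-1B measured by AlphaLISA after 16 hr, decreased signal indicating inhibition.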
* hit, by the source's call; i = inactive; ? = inconclusive; . = no result given; ! = not confirmed by another sample. Unless noted, calls follow the shape of the dose curve; as a rule, active = well fitted curve in the direction sought with a large enough effect; inconclusive = small, poorly fitted or top-dose-only effect, or another doubt; inactive = no such curve, though single readings can be large; an effect the other way counts as inactive or inconclusive. Unless noted, % is scaled to controls: 0 for no effect and ±100 for the full control effect.

SMILES | HT1080NT lethal | KB-V1 cytotox | KB-3-1 cytotox | HT1080 IDH1KD tx | IL-1B inflam inh
O=C(Nc1ccc(Cc2ccncc2)cc1)c1ccco1 | 6.9% | i | i | 3.5% | -5.2
COc1ccc(CC2(CO)COc3ccccc3C2=O)cc1 (stereo not given) | ? | 13µM* | ? | ? | 24.5
Cc1nn(CC2CC2)c(=O)n1-c1ccc(Oc2ccccc2)cc1 | 2.2% | ? | i | 9.6% | 10.0
Cc1nc(-n2nnc3ccccc32)c2c3c(sc2n1)CCCC3 | -0.8% | 13µM* | ? | ? | 1.6
C=CCOC(=O)c1[nH]c2c(c1C)C(=O)CC(c1ccco1)C2 (stereo not given) | ? | ? | ? | 0.366µM* | 85.8
COc1cc(NC(=O)Cn2c(-c3ccccc3)cc(C(C)=O)c2C)cc(OC)c1 | . | i | i | . | .
Nc1c(C(O)(C(F)(F)F)C(F)(F)F)cc(C(O)(C(F)(F)F)C(F)(F)F)c2ccccc12 | 20.6µM* | i | i | 23.1µM* | -96.1*
CCOC(=O)COc1ccc2ccccc2c1/C=C/[N+](=O)[O-] | 7.31µM* | ? | 18.4µM* | 4.11µM* | -92.1*
Cc1cc(=O)n(C(C)Cc2ccccc2)n1C(C)Cc1ccccc1 (stereo not given) | 10.5% | ? | i | 11.5% | 3.3
Cc1ccc(-n2[nH]c(C)c(C=Nc3cc(C)ccn3)c2=O)cc1 | 10.3µM* | ? | ? | 23.1µM* | 0.0
O=C(CN1C(=O)CSc2ccccc21)Nc1ccc2c(c1)OCCO2 | 6.6% | ? | i | 2.8% | 5.6
COC(=O)c1cccc(S(=O)(=O)N2CCC(NC(=O)NC34CC5CC(CC(C5)C3)C4)CC2)c1 | 1.4% | 11.6µM* | i | -0.8% | -13.3
Nc1c(C(=O)NCc2ccc(Cl)cc2)sc2nc3c(c(C(F)(F)F)c12)CCC3 | 13.7% | 14.6µM* | i | 10.3% | ?
CCCSCCCNC(=O)C1CCN(C(=O)c2cnn(-c3ccccc3)c2-n2cccc2)CC1 | . | i | i | . | .
CC(C)C1OC2(C)OC(=N)C1(C#N)C(C#N)(C#N)C2c1ccccc1 (stereo not given) | 7.0% | i | i | 15.9% | 15.8
CCN(CC)CCn1c(=N)n(CC(O)c2ccc(OC)c(OC)c2)c2ccccc21 (stereo not given) | -13.4% | i | i | -13.3% | -13.3
COc1ccc(NC(=O)CSc2nc(=O)n(CCN(C)C)c3c2CCCC3)cc1 | 3.8% | i | i | 1.6% | 10.2
O=C(O)c1ccc(N2C(=O)/C(=C\c3ccccc3)N=C2c2ccccc2)cc1 | 25.7% | i | i | 29.0% | -73.1*
Cc1nc2c(-c3ccc(F)cc3)c(C)[nH]n2c(=O)c1Cl | -11.7% | i | 10.3µM* | -8.6% | 1.3
CCc1ccc(C2=CC(c3cc(Br)ccc3F)n3ncnc3N2)cc1 (stereo not given) | -7.9% | 9.2µM* | 8.2µM* | -6.6% | ?
O=C(NCc1ccccc1)N1CCn2c(nc3ccccc32)C1 | 0.6% | 18.4µM* | i | 6.0% | 4.8
O=C(Nc1cnccn1)Nc1ccccc1Cl | 27.3% | 9.2µM* | ? | 12.8% | 0.0
COC(=O)c1ccc(CNC(=O)c2ccc(S(=O)(=O)N3CCCC(C)C3)cc2)cc1 (stereo not given) | -1.3% | 16.4µM* | i | 8.3% | 8.4
C[C@H](CO)N1C[C@H](C)[C@@H](CN(C)S(C)(=O)=O)Oc2c(NC(=O)Nc3ccc4c(c3)OCO4)cccc2C1=O | -6.3% | i | i | -5.4% | -16.5
COc1ccc(O)c(CN2CC3CCC(CC3)C2)c1 | 7.8% | i | i | 7.1% | -9.3
SMILES | HT1080NT lethal | KB-V1 cytotox | KB-3-1 cytotox | HT1080 IDH1KD tx | IL-1B inflam inh
Cn1c(CC(=O)Nc2ccccc2F)nnc1SCC(=O)N1CCOCC1 | 0.6% | . | . | -0.6% | 21.4
N#CC1=C(N)NC(SCc2ccc(Cl)cc2)=C(C#N)C12CCCCC2 | ? | i | ? | 20.6µM* | -4.9
CCc1nc2c(OCc3ccc(F)cc3)cccn2c1N(C)C(=O)c1ccco1 | -0.2% | i | i | 16.4% | -0.6
Cc1cccc(NC(=O)Nc2cccc(C#N)c2)n1 | -11.3% | ? | ? | -4.4% | .
CSc1ccc(-c2cc(=O)c3ccccc3o2)cc1 | ? | i | i | ? | 10.0
S=C(Cc1ccccc1)Nc1ccccc1 | -1.5% | . | . | -8.7% | 8.4
Cc1nc(NC(=O)c2ccccc2)sc1-c1csc(Nc2ccc(C(=O)O)cc2)n1 | -17.8% | i | i | 5.9% | ?
O=S(=O)(O)c1cc(O)c2c(O)c(N=Nc3cc(Cl)ccc3O)c(S(=O)(=O)O)cc2c1 | ? | ? | 14.6µM* | ? | -29.6
Cn1cc(CNCc2ccccc2OCC(O)CN2CCc3ccccc3C2)cn1 (stereo not given) | -9.1% | i | ? | -5.6% | ?
O=C1OC(c2ccc(O)cc2)(c2ccccc2O)c2ccccc21 (stereo not given) | -2.7% | i | i | -7.4% | ?
Cc1[nH]c2ccccc2c1C(=O)/C=C/c1ccccc1Cl | ? | ? | i | -20.0% | -105.2*
O=C1[C@H](Cc2ccccc2)NCCCC[C@@H](c2ccc(Cl)cc2)N1Cc1ccc(Cl)cc1 | ? | ? | 11.6µM*! | ? | -50.1*
C=C(C)COc1ccc2oc(C)c(C(=O)OCCOC)c2c1 | 0.6% | i | i | 4.5% | 4.7
O=C1CC(N2CCN(S(=O)(=O)c3ccccc3F)CC2)C(=O)N1c1ccccc1Cl (stereo not given) | -0.3% | i | i | 0.1% | 7.4
CCN(CC)c1nc(Nc2ccccc2)nc(Oc2ccc(=O)n(C)n2)n1 | 1.8% | 6.51µM* | ? | -6.1% | -6.8
COc1cc(OC)cc(C(=O)NN(CCC#N)C2=NS(=O)(=O)c3ccccc32)c1 | 13.9% | i | i | 13.2% | -7.8
Cc1sc(NC(=O)C2CCCO2)c(C#N)c1C (stereo not given) | -2.3% | i | i | -0.2% | -15.9
CC(=O)N1CCC2(CC1)CC(=O)c1cc(OCC(=O)NCc3ccc(C)cc3)ccc1O2 | 17.2% | 18.4µM* | i | -21.0% | 8.7
Cc1ccc(CNC(=O)C2CC(c3cc(C(F)(F)F)cc(C(F)(F)F)c3)=NO2)o1 (stereo not given) | ? | i | i | 23.1µM* | 30.5
CC(=O)c1c(C)[nH]c(C(=O)COC(=O)CNS(=O)(=O)c2ccccc2)c1C | 5.7% | i | i | 8.3% | 2.7
O=C1CCc2cc(Cl)c(S(=O)(=O)Nc3ccc(Cl)c(Cl)c3)cc2N1 | . | i | i | . | .
O=C(Nc1cccc(S(=O)(=O)c2cccc(NC(=O)C3CC3)c2)c1)C1CC1 | ? | ? | ? | ? | -73.9*

Source: PubChem
